# Values joined by “and” are separate entries in the source; they are usually repeats but may differ in a detail not shown here. Equal values may be shown once. Inconclusive results are not listed. Entries that show only a call come without a potency. Active and inactive are the calls of the source. Unless noted, calls follow the shape of the dose curve; as a rule, active = well fitted curve in the direction sought with a large enough effect; inconclusive = small, poorly fitted or top-dose-only effect, or another doubt; inactive = no such curve, though single readings can be large; an effect the other way counts as inactive or inconclusive.
# Experiments:
# [1] = Cell Viability - LYMP2-016 (AID 984);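 also: cells exposed to compound for 24 hours at 37 °C; nearly all actives have a fitted effect of over 55% in size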
# In short: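 Cells were seeded at 2500 per well and rested 5 hr before a 24 hr compound exposure at 37 C. Viability was then gauged as cellular ATP by luciferase luminescence, with AC50 values fitted to the Hill equation.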
# [2] = Cell Viability - LYMP2-018 (AID 985); also: nearly all actives have a fitted effect of over 50% in size
# In short: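 2500 cells/well; 5 hr 37 C; cmpd 24 hr 37 C, complete medium; CellTiter-Glo 30 min RT; luminescence. Tetraoctylammonium bromide positive control. AC50 via Hill fit.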
# [3] = Cell Viability - LYMP2-020 (AID 986);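 also: cells exposed to compound for 24 h at 37 °C; nearly all actives have a fitted effect of over 55% in size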
# In short: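 qHTS, 2500 cells/well; 5 hr then 24 hr compound exposure, 37 C; CellTiter-Glo luminescence after 30 min RT; ATP decrease taken as cytotoxicity; AC50 via Hill equation; tetraoctylammonium bromide positive control.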
# [4] = Cell Viability - LYMP2-022 (AID 987); also: nearly all actives have a fitted effect of over 55% in size
# In short: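 Luminescent ATP read-out (CellTiter-Glo, 30 min, RT) after 24 hr, 37 C compound exposure of 2500 human lymphoblastoid cells/well in complete medium. Cytotoxicity taken as concentration-dependent ATP loss; AC50 from standard Hill equation.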
# [5] = Cell Viability - LYMP2-026 (AID 989);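 also: cells exposed to compound for 24 h at 37 °C; nearly all actives have a fitted effect of over 50% in size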
# In short: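 qHTS cytotoxicity: 2500 cells/well, 5 hr 37 C, compound 24 hr 37 C, CellTiter-Glo 30 min RT, luminescence. Tetraoctylammonium bromide positive control. AC50 via standard Hill fit.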
# [6] = Cell Viability - LYMP1-002 - Assay at 40 hr (AID 994); also: nearly all actives have a fitted effect of over 60% in size; also: potency is read from the fitted curve at half-maximal effect
# In short: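 qHTS cytotoxicity; 2500 cells/well, 5 hr 37 C settle, compound 40 hr 37 C. CellTiter-Glo, 30 min RT, luminescence (ATP). Concentration-response, Hill fit → AC50. Pos. ctrl tetraoctylammonium bromide.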
# [7] = molecular target: alpha-glucosidase (Oryza sativa, rice) (UniProt Q653V4); assay: Counterscreen for Glucocerebrosidase Inhibitors: qHTS Assay for Rice alpha-Glucosidase at pH 5.0 (AID 997)
# In short: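 Endpoint fluorogenic assay at pH 5.0: compounds (0.7 nM to 77 uM) titrated against 4 nM rice enzyme and 400 uM 4-MU-alpha-glucoside for 20 min at room temperature; NaOH/glycine stop, read ex 365/em 440 nm, Hill-fitted AC50.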
# [8] = qHTS Assay for Lipid Storage Modulators (AID 1519; calls by dose curve); conditions: Drosophila S3 cells, BODIPY lipid droplet/cell ratio, laser cytometry, cells loaded with oleic acid
# In short: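 Cells seeded at 5,000 per well were treated with compounds over a concentration series and loaded with oleic acid (400 uM, as added). Lipid droplet fluorescence (488 nm excitation, 500-530 nm channel) was read by laser-scanning cytometry and normalized to 20 uM Triacsin C.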
# [9] = molecular target: Alpha-galactosidase A (Homo sapiens) (UniProt P06280); assay: Counterscreen for Glucocerebrosidase Inhibitors: qHTS Assay for Human alpha-Galactosidase at pH 4.5 (AID 992)
# In short: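 Fluorogenic 1536-well qHTS at pH 4.5 (citrate, Tween-20): 2 nM enzyme, 80 uM 4-MU-alpha-galactoside, 20 min room temperature, NaOH/glycine stop. Titration 0.7 nM to 77 uM, data normalized to no-enzyme and full-activity controls, Hill-fitted AC50.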
# [10] = measured here: cell count channel max response
# [11] = measured here: lipid channel max response
# Sequence of Alpha-galactosidase A (Homo sapiens) (P06280 whole entry, looked up): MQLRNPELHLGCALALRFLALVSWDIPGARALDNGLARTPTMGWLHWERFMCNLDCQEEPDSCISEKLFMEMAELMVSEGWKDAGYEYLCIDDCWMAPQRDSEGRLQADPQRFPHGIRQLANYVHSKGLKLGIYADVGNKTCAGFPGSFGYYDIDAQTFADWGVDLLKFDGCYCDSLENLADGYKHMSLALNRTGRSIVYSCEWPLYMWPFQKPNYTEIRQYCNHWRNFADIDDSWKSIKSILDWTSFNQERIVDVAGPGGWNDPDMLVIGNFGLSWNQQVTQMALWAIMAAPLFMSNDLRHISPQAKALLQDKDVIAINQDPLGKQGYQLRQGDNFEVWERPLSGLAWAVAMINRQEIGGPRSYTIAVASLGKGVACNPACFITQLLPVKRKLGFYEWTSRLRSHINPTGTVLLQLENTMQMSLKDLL
smiles,measurement,setting,value
Cn1c(=O)c2c(ncn2C)n(C)c1=O,outcome,[1],inactive
same,outcome,[2],inactive
same,outcome,[3],inactive
same,outcome,[4],inactive
same,outcome,[5],inactive
same,Potency,[6],inactive
same,outcome,[7],inactive
same,"activity change, negative = inhibition",[8]; at 57.5 µM (top of the series),9.95% (inactive) and -17.6% (inactive)
same,max response,[8]; [10],6.09% and -15.3%
same,max response,[8]; [11],17.2% and -15.6%
Nc1c2c(nc3ccccc13)CCCC2,outcome,[1],inactive
same,outcome,[2],inactive
same,outcome,[3],inactive
same,outcome,[4],inactive
same,outcome,[5],inactive
same,Potency,[6],inactive
same,outcome,[7],inactive
same,"activity change, negative = inhibition",[8]; at 25.7 µM (top of the series),0.95% (inactive)
same,"activity change, negative = inhibition",[8]; at 57.5 µM (top of the series),2.49% (inactive)
same,max response,[8]; [10],-0.801% and 25.5%
same,max response,[8]; [11],-0.834% and 27.2%
NCCCCCC(=O)O,outcome,[9],inactive
same,outcome,[7],inactive
same,"activity change, negative = inhibition",[8]; at 25.7 µM (top of the series),-1.59% (inactive)
same,"activity change, negative = inhibition",[8]; at 57.5 µM (top of the series),7.83% (inactive) and -0.624% (inactive)
same,max response,[8]; [10],-1.8% and 21.2% and -62.4%
same,max response,[8]; [11],-4.61% and 34.1% and -65.3%
CN(C)CCC=C1c2ccccc2C=Cc2ccccc21,outcome,[9],inactive
same,outcome,[7],inactive
same,"activity change, negative = inhibition",[8]; at 25.7 µM (top of the series),-1.76% (inactive)
same,"activity change, negative = inhibition",[8]; at 57.5 µM (top of the series),0.751% (inactive)
same,max response,[8]; [10],-6.8% and 1.02%
same,max response,[8]; [11],-7.37% and 4.03%
Clc1ccc(C(c2ccccc2Cl)C(Cl)Cl)cc1 (configuration not stated),outcome,[1],inactive
same,outcome,[2],inactive
same,outcome,[3],inactive
same,outcome,[4],inactive
same,outcome,[5],inactive
same,Potency,[6],inactive
same,outcome,[7],inactive
same,"activity change, negative = inhibition",[8]; at 57.5 µM (top of the series),11.4% (inactive) and -0.0471% (inactive)
same,max response,[8]; [10],11% and -19.2%
same,max response,[8]; [11],22.4% and -18.8%
O=C(c1ccc(OCCN2CCCCC2)cc1)c1c(-c2ccc(O)cc2)sc2cc(O)ccc12,outcome,[9],inactive
same,outcome,[7],inactive
same,"activity change, negative = inhibition",[8]; at 25.7 µM (top of the series),-1.98% (inactive)
same,"activity change, negative = inhibition",[8]; at 57.5 µM (top of the series),1.97% (inactive)
same,max response,[8]; [10],-4.67% and -13.2%
same,max response,[8]; [11],-4.93% and -10.5%
Cc1ccc(C(=O)Nc2ccc(S(=O)(=O)O)c3cc(S(=O)(=O)O)cc(S(=O)(=O)O)c23)cc1NC(=O)c1cccc(NC(=O)Nc2cccc(C(=O)Nc3cc(C(=O)Nc4ccc(S(=O)(=O)O)c5cc(S(=O)(=O)O)cc(S(=O)(=O)O)c45)ccc3C)c2)c1,outcome,[7],inactive
same,"activity change, negative = inhibition",[8]; at 57.5 µM (top of the series),2.55% (inactive) and 9.29% (inactive)
same,max response,[8]; [10],-19.7% and 7.39%
same,max response,[8]; [11],-18.9% and 17.7%
COC(=O)Nc1nc2ccc(C(=O)c3cccs3)cc2[nH]1,outcome,[9],inactive
same,outcome,[7],inactive
same,"activity change, negative = inhibition",[8]; at 25.7 µM (top of the series),-7.22% (inactive)
same,"activity change, negative = inhibition",[8]; at 57.5 µM (top of the series),1.19% (inactive)
same,max response,[8]; [10],-4.31% and 9.27%
same,max response,[8]; [11],-12.3% and 9.44%
O=C(CCCN1CCC(O)(c2ccc(Cl)cc2)CC1)c1ccc(F)cc1,outcome,[9],inactive
same,outcome,[7],inactive
same,"activity change, negative = inhibition",[8]; at 25.7 µM (top of the series),0.51% (inactive)
same,"activity change, negative = inhibition",[8]; at 57.5 µM (top of the series),7.71% (inactive)
same,max response,[8]; [10],-8.83% and 9.42%
same,max response,[8]; [11],-10.1% and 21.7%
CC(COc1ccccc1)N(CCCl)Cc1ccccc1 (configuration not stated),Potency,[6],inactive
same,"activity change, negative = inhibition",[8]; at 57.5 µM (top of the series),6.18% (inactive)
same,max response,[8]; [10],11.9%
same,max response,[8]; [11],23.2%
O=C1c2c(O)ccc(O)c2C(=O)c2c(NCCNCCO)ccc(NCCNCCO)c21,outcome,[9],inactive
same,outcome,[7],inactive
same,"activity change, negative = inhibition",[8]; at 25.7 µM (top of the series),0.282% (inactive)
same,"activity change, negative = inhibition",[8]; at 57.5 µM (top of the series),-5.29% (inactive)
same,max response,[8]; [10],-20.6% and -20.2%
same,max response,[8]; [11],-20.7% and -20.9%
O=C(C1CCCCC1)N1CC(=O)N2CCc3ccccc3C2C1 (configuration not stated),outcome,[9],inactive
same,outcome,[7],inactive
same,"activity change, negative = inhibition",[8]; at 57.5 µM (top of the series),2.76% (inactive)
same,max response,[8]; [10],-17.9%
same,max response,[8]; [11],-16.6%
Cc1cnc(C(=O)NCCc2ccc(S(=O)(=O)NC(=O)NC3CCCCC3)cc2)cn1,outcome,[7],inactive
same,"activity change, negative = inhibition",[8]; at 25.7 µM (top of the series),1.51% (inactive)
same,"activity change, negative = inhibition",[8]; at 57.5 µM (top of the series),0.481% (inactive)
same,max response,[8]; [10],-0.601% and 30.7%
same,max response,[8]; [11],0.0944% and 30.2%
CNCCCC12CCC(c3ccccc31)c1ccccc12,outcome,[9],inactive
same,outcome,[7],inactive
same,"activity change, negative = inhibition",[8]; at 25.7 µM (top of the series),-2.57% (inactive)
same,"activity change, negative = inhibition",[8]; at 57.5 µM (top of the series),-1.14% (inactive) and 2.05% (inactive)
same,max response,[8]; [10],-12.7% and 1.78% and 3.8%
same,max response,[8]; [11],-13.9% and 1.75% and 6.48%
O=c1[nH]cc(F)c(=O)[nH]1,outcome,[1],inactive
same,outcome,[3],inactive
same,outcome,[5],inactive
same,outcome,[7],inactive
same,"activity change, negative = inhibition",[8]; at 57.5 µM (top of the series),6.92% (inactive) and -0.382% (inactive)
same,max response,[8]; [10],3.09% and 58.9%
same,max response,[8]; [11],12.8% and 58.3%
CN1CCC(=C2c3ccccc3CC(=O)c3sccc32)CC1,outcome,[7],inactive
same,"activity change, negative = inhibition",[8]; at 25.7 µM (top of the series),-3.11% (inactive)
same,"activity change, negative = inhibition",[8]; at 57.5 µM (top of the series),1.94% (inactive)
same,max response,[8]; [10],0.637% and -29.8%
same,max response,[8]; [11],-3.73% and -28.3%
NC12CC3CC(CC(C3)C1)C2,outcome,[7],inactive
same,"activity change, negative = inhibition",[8]; at 25.7 µM (top of the series),-3.08% (inactive)
same,"activity change, negative = inhibition",[8]; at 57.5 µM (top of the series),3.74% (inactive) and -0.728% (inactive)
same,max response,[8]; [10],0.387% and 4.41% and -44.8%
same,max response,[8]; [11],-3.12% and 9.04% and -45.9%
CN(C)C(=N)N=C(N)N,"activity change, negative = inhibition",[8]; at 25.7 µM (top of the series),1.15% (inactive)
same,"activity change, negative = inhibition",[8]; at 57.5 µM (top of the series),9.29% (inactive)
same,max response,[8]; [10],14.6% and 3.67%
same,max response,[8]; [11],15.2% and 21.7%
Nc1nc2c(ncn2COC(CO)CO)c(=O)[nH]1,outcome,[7],inactive
CCc1cccc2c3c([nH]c12)C(CC)(CC(=O)O)OCC3 (configuration not stated),outcome,[7],inactive
same,"activity change, negative = inhibition",[8]; at 57.5 µM (top of the series),2.38% (inactive) and -6.74% (inactive)
same,max response,[8]; [10],1.96% and -60.6%
same,max response,[8]; [11],5.72% and -61.2%
COc1cc2c(c(OC)c1OC)-c1ccc(OC)c(=O)cc1[C@@H](NC(C)=O)CC2,Potency,[6],31.6 nM (active)
same,outcome,[7],inactive
CN1C(C(=O)Nc2ccccn2)=C(O)c2ccccc2S1(=O)=O,outcome,[7],inactive
same,"activity change, negative = inhibition",[8]; at 25.7 µM (top of the series),-1.27% (inactive)
same,max response,[8]; [10],-1.41%
same,max response,[8]; [11],-3.03%
OCCN1CCN(CCCN2c3ccccc3Sc3ccc(C(F)(F)F)cc32)CC1,outcome,[7],inactive
CC(C)C(=O)Nc1ccc([N+](=O)[O-])c(C(F)(F)F)c1,outcome,[1],inactive
same,outcome,[2],inactive
same,outcome,[3],inactive
same,outcome,[4],inactive
same,outcome,[5],inactive
same,Potency,[6],inactive
same,outcome,[7],inactive
O=c1c(-c2ccc(O)cc2)coc2cc(O)cc(O)c12,outcome,[1],inactive
same,outcome,[2],inactive
same,outcome,[3],inactive
same,outcome,[4],inactive
same,outcome,[5],inactive
same,Potency,[6],inactive
same,outcome,[7],inactive
CN(C)CCCN1c2ccccc2CCc2ccc(Cl)cc21,outcome,[7],inactive
Fc1ccc([C@@H]2CCNC[C@H]2COc2ccc3c(c2)OCO3)cc1,outcome,[7],inactive
CN(C)C(=O)C(CCN1CCC(O)(c2ccc(Cl)cc2)CC1)(c1ccccc1)c1ccccc1,outcome,[7],inactive
CCOC(=O)c1ncn2c1CN(C)C(=O)c1cc(F)ccc1-2,outcome,[7],inactive
same,"activity change, negative = inhibition",[8]; at 57.5 µM (top of the series),-0.292% (inactive)
same,max response,[8]; [10],20.1%
same,max response,[8]; [11],21.2%
NS(=O)(=O)c1cc2c(cc1Cl)NCNS2(=O)=O,outcome,[1],inactive
same,outcome,[2],inactive
same,outcome,[3],inactive
same,outcome,[4],inactive
same,outcome,[5],inactive
same,Potency,[6],inactive
same,outcome,[7],inactive
